Experimental data taken from PubChem BioAssay AID651814 (National Center for Advancing Translational Sciences (NCATS), 2012).
The campaign covered roughly 2,100 compounds. About 590 (28%) were called active. About 42% were inconclusive and are not listed. The list shows a part of the results. Unmarked numbers belong to inactive results. Calls follow the shape of the dose curve; as a rule, active = well fitted inhibition curve with a large enough effect; inconclusive = small, poorly fitted or top-dose-only effect; inactive = flat fitted curve, though single readings scatter.

target: DNA dC->dU-editing enzyme APOBEC-3F (Homo sapiens) (UniProt Q8IUX4); test: qHTS for inhibitors of Vif-A3F interactions: Cherry picks; details: HeLa A3F-eYFP + Vif (tagged APOBEC3F with the HIV-1 protein that degrades it), eYFP fluorescence, 24 h; also: nearly all actives have a fitted effect of over 70% in size;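 as to max response: % of control where 0% means no effect; active compounds raise eYFP fluorescence by blocking Vif-driven A3F loss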
Method in brief: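 Read-out: yellow fluorescence (ex 488 nm, em 500-530 nm) by laser-scanning cytometer after 24 h compound exposure, several concentrations, at 37 deg C. Cells: HeLa line stably co-expressing Vif and C-terminally eYFP-tagged A3F; MG132 served as positive control.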
Potency is read from the fitted curve at half-maximal effect.

DNA dC->dU-editing enzyme APOBEC-3F (Homo sapiens), sequence (Q8IUX4 whole entry, looked up): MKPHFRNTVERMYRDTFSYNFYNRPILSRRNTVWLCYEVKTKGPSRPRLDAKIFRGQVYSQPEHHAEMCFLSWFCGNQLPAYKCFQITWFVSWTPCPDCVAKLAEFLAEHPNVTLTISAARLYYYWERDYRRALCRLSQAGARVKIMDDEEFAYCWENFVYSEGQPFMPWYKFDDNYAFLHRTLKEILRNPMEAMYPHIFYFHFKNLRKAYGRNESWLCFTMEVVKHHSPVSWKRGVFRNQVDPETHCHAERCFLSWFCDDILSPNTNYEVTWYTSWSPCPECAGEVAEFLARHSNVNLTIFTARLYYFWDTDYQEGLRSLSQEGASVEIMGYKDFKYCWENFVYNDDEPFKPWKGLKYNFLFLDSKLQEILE

| Compound | max response [%] | Potency |
| --- | --- | --- |
| O=C1c2cccc3c(N4CCCCC4)ccc(c23)C(=O)N1c1ccc(O)cc1 | -17.3 | – |
| CN1/C(=C/C=C(/C#N)C(N)=O)C(C)(C)c2ccccc21 | – | 6.27 µM (active) |
| N#CC1CC(c2ccccc2)Nc2cc(Cl)ccc2N1 (configuration not stated) | -26.3 | – |
| O=C(NC1CC1)c1cccc2c1C(=O)c1ccc(N3CCC(Cc4ccccc4)CC3)cc1S2(=O)=O | – | 20.6 µM (active) |
| CCN1/C(=C/c2ccc3ccccc3[n+]2CC)C=Cc2ccccc21 | -17 | – |
| CCOC(=O)c1ccc(N=Nc2c(C)c(C#N)c(O)[nH]c2=O)cc1 | -0.299 | – |
| O=[N+]([O-])c1ccc(N/N=C\c2cccn2-c2ccccc2)nc1 | – | 14 µM (active) |
| O=C(OC12CC3CC(CC(C3)C1)C2)c1ccc(NCc2cc(O)ccc2O)cc1 | -13.8 | – |
| Cc1cc(C)c(C(=O)N(CCN(C)C)CC2CCCN(Cc3ccccc3F)C2)o1 (configuration not stated) | 2.52 | – |
| COc1cccc(NC(=O)c2sc3nc(C)c(C(=O)Nc4ccc(C)cc4C)c(-c4ccco4)c3c2N)c1 | -5.66 | – |
| COc1cc(/C=C(\C#N)c2nc3ccccc3s2)ccc1OCC(=O)Nc1ccccc1 | – | 14 µM (active) |
| CCN(CC)c1ccc(/C=C2\C(=N)N3N=C(CC(=O)N4CCOCC4)SC3=NC2=O)cc1 | – | 0.396 µM (active) |
| Cc1cccc(OCCOc2ccccc2C=C(C#N)C#N)c1 | -24.6 | – |
| O=C(O)CCCN1C(=O)/C(=C\C(Cl)=C\c2ccccc2)SC1=S | – | 4.44 µM (active) |
| CC(C)c1ccc(C(=O)NCCCNC(=O)c2cnccn2)cc1 | 1.42 | – |
| CN(C)c1ccc(/C=C/C=C/c2ccnc3ccccc23)cc1 | – | 2.59 µM (active) |
| CCN1/C(=C/C=C2/SC(=Nc3cccc4ncccc34)N(C)C2=O)Sc2ccccc21 | – | 16.4 µM (active) |
| COc1cccc(N=C2NC(=O)/C(=C/c3cc([N+](=O)[O-])ccc3O)S2)c1 | -16.1 | – |
| Cc1cccc(C)c1NC(=S)NC(C)CCc1ccccc1 (configuration not stated) | 1.36 | – |
| CC(C)Cn1c(N)c(C(=O)COC(=O)c2ccc([N+](=O)[O-])o2)c(=O)n(C)c1=O | 3.32 | – |
| CCCCCCc1cc2cc(-c3nnc(-c4ccccc4OC)o3)c(=O)oc2cc1O | – | 2.8 µM (active) |
| C/C(=N\NC(=O)c1cc(C)nc2ccccc12)c1ccncc1 | -5.92 | – |
| CCOC1=C2CN(S(=O)(=O)c3ccc(C)cc3)[C@H](c3cccc4ccccc34)C[C@H]2C(C#N)(C#N)C(C#N)(C#N)C1 | -5.21 | – |
| COC(=O)[C@@H]1Cc2c([nH]c3ccccc23)C(C)(C)N1C(=O)CCl | -14.3 | – |
| Cc1nc2cc(NC(=O)CSc3nc4c(C)cccc4cc3C#N)ccc2s1 | – | 11.6 µM (active) |
| Cc1ccc2[nH]c(C)c(/C=C/c3cc[n+](C)cc3)c2c1 | – | 0.994 µM (active) |
| CCCN1C(=O)S/C(=C/c2ccc(N3CCOCC3)o2)C1=O | – | 2.8 µM (active) |
